Assay outcomes deposited in PubChem BioAssay by Buhrlage Lab, Dana-Farber Cancer Institute and Novartis Institutes for BioMedical Research (Cambridge, Mass).
Sampled rows, rich in hits. Any-hit rate of the full collection: about 12%.
USP17 block: human USP17-like deubiquitinase inhibition; A8MUK1; purified USP17, Ub-rhodamine cleavage fluorescence, 3 h; inhibition, % at 50 µM; 47,000 compounds, 6.5% hits; AID 1645855
USP8 block: inhibitors of human USP8 deubiquitinase; P40818; purified USP8, Ub-rhodamine cleavage fluorescence, 30 min; inhibition, % at 20 µM; 47,000 compounds, 4.2% hits; AID 1645853
USP30 inh: human USP30 deubiquitinase inhibition; Q70CQ3; purified USP30, Ub-rhodamine cleavage fluorescence; inhibition, % at 25 µM; 47,000 compounds, 5.3% hits
Of the large screens only hits and unclear results are named; the others gave an inactive call. No stated cut-off is given here; in the data, active means inhibition above about 30%; inactive means the rest.

CCOC(=O)c1cnc(Nc2ccccc2OCC)c2ccccc12	USP8 block 60
O=C1CNC(=O)C(Cc2ccccc2)N1 (configuration not stated)	none
COc1ccc(C2CC(=O)N(c3cccc(Cl)c3)C(=O)C2)cc1OC	none
CCOc1ccccc1C1c2c(C)nn(-c3ccc(C)cc3)c2N=C2C(Cl)=CC(Cl)=CN21 (configuration not stated)	none
C[C@@H]1CCC2[C@](C)(CO)CCC[C@]2(C)[C@@]12CC[C@@](CO)(CCO)O2 (some centres not stated)	none
COc1ccccc1-c1nc(-c2cn(-c3cccc(Cl)c3)nn2)no1	USP8 block 96, USP30 inh 46
CCN1c2ccc(S(=O)(=O)N3CCOCC3)cc2N(Cc2c(F)cccc2F)C1C (configuration not stated)	none
COc1ccc(OCCn2c(=O)c(C#N)c3n(c2=O)CCC3)cc1	none
CCOC(=O)c1cc2c(ccn2-c2ccc(F)cc2)n1CC(=O)N(C)C1CCCCC1	none
Cc1nn(-c2ccccc2)c2nc(C(F)(F)F)[nH]c(=O)c12	none (no result: USP30 inh)
O=[N+]([O-])c1cc(S(=O)(=O)Nc2ccccc2)ccc1NCc1ccc(F)cc1	USP30 inh 35
COc1ccc(S(=O)(=O)N2CCN(c3ccnc4cc(Cl)ccc34)CC2)cc1	USP30 inh 33
Cc1[nH]c2ccc(F)cc2c1CCNC(=O)c1cc2cc([N+](=O)[O-])ccc2oc1=O	none
COc1ccc(-c2nn(-c3ccccc3)cc2/C=C/C(=O)Nc2ccc(C(C)=O)cc2)cc1OC	USP17 block 55, USP30 inh 84
COc1ccc(C2CCNc3ccccc3N2)cc1 (configuration not stated)	USP8 block 37
CCN1C(SCC(=O)Nc2ccccc2Cl)=NS(=O)(=O)c2ccccc21	none
COc1ccccc1Cc1nc(-c2cn(-c3ccccc3)nn2)no1	none
O=c1c2cnc(N3CCCCC3)nc2ccn1CCc1ccccc1	USP17 block 85
COc1cc2ncc(S(=O)(=O)c3ccc(Cl)cc3)c(NCc3ccc(C)cc3)c2cc1OC	none
O=C1CC(C(=O)Nc2ccc3c(c2)OCO3)N=C(Nc2ccccc2)N1 (configuration not stated)	none
O=C(Nc1ccccc1N1CCOCC1)Nc1cccc2ccccc12	none
O=C(NCCc1ccco1)c1ccc(N2CCOc3ccccc32)s1	USP17 block 57, USP30 inh 47
Cc1ccc(NC(=O)c2cn(C)nc2S(=O)(=O)N2CCCCC2)cc1C	none
CCOc1cccc(C2c3c(oc4ccc(C)cc4c3=O)C(=O)N2CCN2CCOCC2)c1 (configuration not stated)	USP8 block 40
CCN1C(SCc2ccccc2F)=NS(=O)(=O)c2ccccc21	none
COC(=O)c1ccc(Nc2cc(C)nc3cc(C(F)(F)F)ccc23)cc1	USP17 block 64, USP8 block 35, USP30 inh 66
CCn1cnc2cc(NC(=O)c3ccccc3F)ccc21	none
NC(=O)c1cc2c(Cl)ccc3c2n1CCO3	none
CCOc1cccc2sc(N(Cc3cccnc3)C(=O)CCc3ccccc3)nc12	USP30 inh 79.8
Cc1nc(-c2ccc(C(=O)Nc3cccc(F)c3)cc2)cs1	none
O=C(c1ccc(Cl)c(Cl)c1)c1c[nH]cc1-c1cccc(F)c1	none
COc1ccccc1N1CCN(C(=O)CCn2c(=O)[nH]c3ccccc3c2=O)CC1	none
CC(C)OCCCNc1nnc(-c2nc(C3CC3)no2)c2ccccc12	none
O=C(Cc1csc(-c2ccccc2)n1)NCc1ccccc1F	none
O=C(Nc1ccc(F)cc1Cl)c1cc(C2CC2)n2nccc2n1	none
COc1cc(CCC(=O)N(C)C(c2ccccc2)c2ccccc2)cc(OC)c1OC	none
CCc1ccc2nc(NC(=O)C3CCCCN3S(=O)(=O)c3ccccc3)sc2c1 (configuration not stated)	none
COc1cccc(-c2cc(CC(=O)NCc3c(F)cccc3F)no2)c1	USP17 block 45
COc1ccc(C(C(=O)NC2CCCCC2)N(C(=O)Cn2nnc3ccccc32)c2ccc(S(=O)(=O)N3CCC(C)CC3)cc2)cc1O (configuration not stated)	USP30 inh 32.7
O=C(Nc1ccccc1F)C1CCC(=O)N1S(=O)(=O)c1ccccc1 (configuration not stated)	none
CC(=O)c1cccc(NC(=O)c2ccc(-c3csc(C)n3)cc2)c1	USP17 block 53
O=C(c1ccco1)C1C2C(=O)N(c3cccc(C(F)(F)F)c3)C(=O)C2C2c3ccccc3C=CN12 (configuration not stated)	none
Cc1ccc(S(=O)(=O)N2C(=O)CCC2C(=O)N2CCN(C3CCCCC3)CC2)cc1 (configuration not stated)	none
CCOC(=O)c1cnc(Nc2cccc(CC)c2)c2ccccc12	none
COc1ccccc1NC(=O)N1CCN(CCc2ccccc2)CC1	none
